# Source: PubChem BioAssay (NCATS)
# Inconclusive results are not listed. Where a call stands in place of a potency, no number is given. Values without a mark were called inactive. Calls of active or inactive are those of the source. Calls come from the whole dose curve; as a rule, active = well fitted inhibition curve with a large enough effect; inconclusive = small, poorly fitted or top-dose-only effect; inactive = flat fitted curve, though single readings scatter.
# System: Zika virus NS2B-NS3 protease
# Experiment: Primary screen GU AMC qHTS for Zika virus inhibitors (AID 1347154); note: nearly all actives have a fitted effect of over 70% in size
# Conditions: Zika NS2B-NS3 unlinked protease, AMC fluorogenic substrate; series mostly up to 54.1 µM
# Procedure, shortened: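 Fluorogenic AMC-substrate cleavage by noncovalent NS2B-NS3 protease complex (25 nM, pH 8.0 Tris buffer with Tween 20) followed for 15 minutes at room temperature (~20% conversion). Percent inhibition from ex340/em450 signal change, fitted by 4-parameter Hill equation.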
SMILES,Potency,"activity change, negative = inhibition"
CN(C)CCOc1ccccc1Cc1ccccc1,inactive,
Nc1ccc(/C=C/c2ccc(N)cc2S(=O)(=O)O)c(S(=O)(=O)O)c1,,-4.58% [at 0.59 µM]
CCCCC1=NC2(CCCC2)C(=O)N1Cc1ccc(-c2ccccc2-c2nn[nH]n2)cc1,inactive,
COc1cc(C(=S)N2CCOCC2)cc(OC)c1OC,inactive,
CCOC(=O)c1cccc(N)c1,inactive,
CC(=O)N(O)CCCCCNC(=O)CCC(=O)N(O)CCCCCNC(=O)CCC(=O)N(O)CCCCCN,inactive,
CCCCCC=CCC=CCCCCCCCC(=O)OCC,inactive,
OC[C@@H](O)[C@@H](O[C@@H]1O[C@H](CO)[C@H](O)[C@H](O)[C@H]1O)[C@H](O)[C@@H](O)CO,inactive,
CC(=O)OCC(=O)NCCCOc1cccc(CN2CCCCC2)c1,inactive,
CC(C)COC(=O)c1ccc(N)cc1,inactive,
COc1cc(OC)cc(OC)c1,inactive,
CC[C@@H](CO)NCCN[C@@H](CC)CO,inactive,
CCCCOc1ccc(C(=O)CCN2CCCCC2)cc1,inactive,
CCOC(=O)/C=C(C)/C=C/C=C(C)/C=C/c1c(C)cc(OC)c(C)c1C,inactive,
CCOC(=O)OC(C)OC1=C(C(=O)Nc2ccccn2)N(C)S(=O)(=O)c2ccccc21 (stereo not given),inactive,
O=C(O)CNC(=O)c1ccccc1,inactive,
Oc1c(I)cc(Cl)c2cccnc12,inactive,
COC(=O)[C@@H]1CC2=CC(=O)CC[C@]2(C)[C@@]23O[C@@H]2C[C@@]2(C)[C@@H](CC[C@@]24CCC(=O)O4)[C@H]13,inactive,

SMILES,Potency,"activity change, negative = inhibition"
O=C(COc1ccc(Cl)cc1)N1CCN(Cc2ccc3c(c2)OCO3)CC1,inactive,
COc1cc(-c2ccc(=O)[nH]n2)ccc1OC(F)F,inactive,
CCN1CCCC1=O,inactive,
CCN(CCCc1ccccc1)CCCc1ccccc1,inactive,
CC(C)(CO)[C@@H](O)C(=O)NCCCO,inactive,
Nc1ccc(C(=O)Nc2ccccc2N)cc1,inactive,
NC[C@H]1O[C@H](O[C@H]2[C@H](O[C@@H]3O[C@H](CO)[C@@H](O)[C@H]3O)C(O)[C@H](N)C[C@@H]2N)[C@H](N)[C@@H](O)[C@@H]1O (stereo not given in full),,-1.02% [at 6.83 µM]
Cc1cc2c(cc1CC(=O)c1sccc1S(=O)(=O)Nc1onc(C)c1Cl)OCO2,inactive,
Cc1ccnc(NS(=O)(=O)c2ccc(N)cc2)n1,inactive,
COc1cc(/C=C/C(=O)O[C@H]2CC[C@]34C[C@]35CC[C@]3(C)[C@@H]([C@H](C)CCC=C(C)C)CC[C@@]3(C)[C@@H]5CC[C@H]4C2(C)C)ccc1O,inactive,
O=C(Nc1ccc(Cl)c(Cl)c1)C1CC1,inactive,
Cc1c(C(C)C)c(=O)n(-c2ccccc2)n1C,inactive,
OC[C@H]1O[C@@H](n2cnc3c(=S)nc[nH]c32)[C@H](O)[C@@H]1O,inactive,
CC(=O)Nc1c(I)cc(I)c(C(=O)O)c1I,inactive,
CCCSS/C(CCO)=C(\C)N(C=O)Cc1cnc(C)nc1N,inactive,
CCCCc1nc(Cl)c(CO)n1Cc1ccc(-c2ccccc2-c2nn[nH]n2)cc1,inactive,
Cc1ncc(CSSCc2cnc(C)c(O)c2CO)c(CO)c1O,inactive,
